CF NFkB block: cystic fibrosis NF-kB activation inhibition. 0.86% of 360,000 active. inhibition, % at 5 µM. KKLEB NF-kB-GFP reporter, PAF-induced, GFP fluorescence overnight;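 active = at least 50% inhibition at 5 µM, scaled per plate between neutral and stimulator controls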;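 note: PAF is a Pseudomonas aeruginosa culture filtrate used as stimulus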
HIF-2a block: HIF-2a inhibition; 786-0 RCC cells HIF-2a reporter, luciferase luminescence, overnight; 0.72% of 360,000 active; inhibition, % at 18.8 µM;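 active = inhibition of the luminescence signal of 40% or more relative to plate controls, in a single-dose primary screen at 18.75 µM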
Peg3 promoter: reduces Peg3 promoter-driven luciferase expression in HeLa | HeLa PEG-Prom luciferase reporter, luminescence, overnight | inhibition, % at 20 µM | 1.7% of 360,000 active | AID 588405;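 active = inhibition of at least 50% at 20 µM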
TROY NFkB inh: inhibitors of TROY-dependent NF-kB signaling | AID 1347056 | inhibition, % at 10 µM | 0.98% of 360,000 active | Q293 LMP1-TROYcd NF-kB luciferase reporter, 4 h;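 active = compounds whose plate-normalised and pattern-corrected inhibition of the luciferase reporter signal at the single screening dose is 50% or more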
TWEAK Fn14 block: TWEAK-Fn14 signaling inhibition; inhibition, % at 10 µM; TWEAK-stimulated Fn14 reporter cells, luciferase luminescence, 8 h; AID 1159606; 2% of 360,000 active; in the data active = inhibition above about 50%
KKLEB tox: CF airway cell cytotoxicity counter-screen; KKLEB CF airway cells viability, ATPlite luminescence, overnight; active compounds read low; cells stimulated with P. aeruginosa culture filtrate; 0.36% of 360,000 active; activity change (cytotoxicity), % at 5 µM;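 active = corrected activity change at or below -50% at 5 µM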
A number is an active result; – = inactive; · = no result shown; ! = a repeat was not active. Rows were chosen to be rich in hits. Some 4% of all compounds tested hit in one or more screens of this group.

SMILES	CF NFkB block	HIF-2a block	Peg3 promoter	TROY NFkB inh	TWEAK Fn14 block	KKLEB tox
COC1=CC(=O)C(O)=C(CCCCCCC/C=C/CCCCCCCC2=C(O)C(=O)C=C(OC)C2=O)C1=O	–	–	–	61	85	–
O=C(NC1CCN(C(=O)Nc2ccccc2)CC1)C1CCCCC1	–	–	–	–	–	–
O=C1CNC(=S)N1CCc1ccc(Cl)cc1	–	–	–	–	–	–
CCOC(=O)c1c(-c2ccccc2)n(C)c2ccc(O)cc12	–	–	–	–	–	–
COc1cc(/C=N/Nc2nc(C)nc3c2cnn3-c2ccccc2)ccc1O	–	–	–	–	64.0	–
COc1ccc(/C=N/NS(=O)(=O)c2ccc(C)cc2)cc1	–	–	–	–	–	–
Cc1cc(/C=C(\C#N)C(=O)N2CCOCC2)c(C)n1C1CCCC1	–	–	–	73.7	73.7	–
Cc1ccccc1N(C(=O)c1snc(C(N)=O)c1N)C(C(=O)NCc1ccccc1)c1ccc(O)cc1 (configuration not stated)	–	–	–	–	–	–
CCOC(=O)C(C(C)=O)c1c(Br)c(O)c(O)c2c(C(=O)c3ccc(C)cc3)coc12 (configuration not stated)	–	–	–	–	76	–
c1csc(-c2nc3c4ccccc4c4ccccc4c3[nH]2)c1	–	–	–	–	69	–
Cc1ccc2nc(N3CCN(c4cccc(C)c4C)CC3)c3nnnn3c2c1	–	–	–	–	–	–
Cn1c(-c2ccccc2)cnc1NCc1cc(Cl)ccc1O	–	–	–	–	–	–
Cc1nc(CNS(=O)(=O)c2ccc3c(c2)OCCO3)cs1	–	–	–	–	–	–
COc1ccc(CNC(=O)CN(Cc2ccco2)C(=O)CNS(=O)(=O)c2ccc(C)cc2)cc1	–	–	–	–	–	–
CCOc1cccc(/C=C/c2ccc3cccc(O)c3n2)c1O	–	–	97	–	–	–
CC(C)N1C(=O)/C(=C\c2nc3ccccc3c(=O)n2-c2ccccc2)c2ccccc21	–	87	–	–	54	–
CCOC(=O)c1nc(C)nc(Sc2n[nH]c(-c3cc(C(F)(F)F)cc(C(F)(F)F)c3)n2)c1C	–	–	–	59	–	–
CCOc1cc(/C=C(\C#N)C(=O)Nc2cccc(C(=O)O)c2)cc(Br)c1OC(=O)c1ccc(OC)cc1	–	–	–	62	–	–
CCOc1cc(/C=C2\COc3ccccc3C2=O)ccc1OCC(=O)N(C)C	–	–	62	–	79	–
COc1ccc(N(C(=O)c2snc(C(N)=O)c2N)C(C(=O)NC2CCCC2)c2ccc(OC)c(OC)c2)cc1 (configuration not stated)	–	–	–	–	–	–
Cc1ccc(/C=N/NC(=O)c2ccco2)s1	–	–	–	–	–	–
OC(CNCc1ccco1)Cn1c2ccc(Br)cc2c2cc(Br)ccc21 (configuration not stated)	–	–	98.4	–	–	–
O=C(c1ccc2c(c1)OCO2)C1CCCN(Cc2ccc3cccc(F)c3n2)C1 (configuration not stated)	–	–	–	–	–	–
CCOC(=O)c1cc2c(=O)n3cccc(C)c3nc2n(CC2CCCO2)c1=NC(C)=O (configuration not stated)	–	–	–	–	91.9!	–
Clc1ccccc1Nc1nc(-c2ccncc2)nc2ccccc12	–	–	–	–	–	–
SMILES	CF NFkB block	HIF-2a block	Peg3 promoter	TROY NFkB inh	TWEAK Fn14 block	KKLEB tox
O=C1N=c2ccccc2=C1c1sc(=S)n(-c2ccc(O)cc2)c1O	–	–	–	–	–	–
NC(=O)c1cc([N+](=O)[O-])ccc1NCc1cccnc1	–	–	–	–	–	–
O=C(CCNC(=O)c1ccc(Cl)cc1)NCc1ccccc1Cl	–	–	–	–	–	–
Cc1ccc(OCCCCN2CCC(C)CC2)c(Br)c1	–	–	–	–	–	–
Cn1c(CN(O)S(=O)(=O)c2ccc(Cl)cc2)nnc1C(F)(F)F	–	–	–	–	–	–
COc1ccc(CCNC(=O)Nc2nc(C(N)Cc3ccccc3)cs2)cc1OC (configuration not stated)	–	–	–	–	–	–
CC(C)(C)c1cc(C(=O)Nc2ccc(F)cc2)n(Cc2ccc(F)cc2)n1	–	–	–	63	–	–
CCOC(=O)c1sc2nc(C)nc(NCc3ccccc3OC)c2c1C	–	–	–	–	54	–
O=C(CC(Nc1ccccc1Cl)C(=O)O)c1ccccc1 (configuration not stated)	–	–	–	64.9	60.5	–
COC(=O)C1=C(C)NC(=O)NC1c1ccc(OC)c(OC)c1 (configuration not stated)	–	–	–	–	–	–
COc1ccc(/C=C2\Sc3ccc(C(=O)N4CCOCC4)cc3N(C)C2=O)cc1	–	–	–	–	–	–
Cc1ccc(Cl)cc1NC(=O)COC(=O)C12CC3CC(CC(C3)C1)C2	–	–	–	–	66.8!	–
O=C1c2ccccc2-c2nnc(-c3ccccc3)cc21	–	–	–	–	72	–
CCOCCCNC1=C(Cl)C(=O)c2ccccc2C1=O	–	–	–	–	–	–
COc1ccc2nc(NC(=O)CSc3nc4ccccc4o3)sc2c1	–	–	–	68	–	–
O=C(NCCc1ccccc1)C(=O)NN=C1CCCC1	–	–	–	–	–	–
CCOC(=O)c1ccc(NC(=O)COc2ccc(CNCCO)cc2OCC)cc1	–	–	–	–	–	–
CCCCN(CC)CCNC(=O)C1CCN(S(=O)(=O)c2cccc3nsnc23)CC1	–	–	–	–	–	–
COc1cc(/C=N/Nc2ccc(S(N)(=O)=O)cc2[N+](=O)[O-])cc(OC)c1O	–	–	–	59	–	–
Cn1c(=O)[nH]c(=O)c2c1nc(N1CCCCC1)n2CCSc1nc2ccccc2o1	–	–	–	–	–	–
CCOc1ccc(-c2ccc(SCC)nn2)cc1	–	–	–	–	64	–
CCC(C(=O)c1ccc(O)cc1)c1ccccc1 (configuration not stated)	–	–	–	–	–	–
COc1ccccc1C(c1c(N)n(C)c(=O)n(C)c1=O)C(C)[N+](=O)[O-] (configuration not stated)	–	–	–	–	–	–
O=C(O)C1CC=CCC1C(=O)Nc1ccc2c(c1)OCCO2 (configuration not stated)	–	–	–	58.7	79.3	–
O=C1CCC(=O)N1OCCCOc1ccccc1	–	–	–	–	–	–
SMILES	CF NFkB block	HIF-2a block	Peg3 promoter	TROY NFkB inh	TWEAK Fn14 block	KKLEB tox
CCOc1ccccc1NC(=O)Nc1c(C)n(-c2ccccc2)c(=O)n1C	–	–	–	–	–	–
Cc1cccc(CC(=O)Nc2cccnc2)c1	–	–	–	–	103	–
CC1=C(/C=C/C(C)=C/C=C/C(C)=C/C(=O)O)C(C)(C)CCC1	72.9	–	–	–	–	–
Nc1ncnc(Sc2ncccn2)c1[N+](=O)[O-]	55.4	–	101.0	–	71.2	–
O=C(c1cnn(-c2ccccc2)c1)c1cc(Br)ccc1O	–	–	–	–	–	–
CC(C)(C)c1ccc(/C=N/NC(=O)c2ccccn2)cc1	–	–	–	52	71	–
CC(=O)/C(N=Nc1ccc2c(c1)OCCO2)=C(\C)O	–	–	–	–	77.4	–
COc1cc2sc3ccc(C#CC4(O)CCCCC4)cc3c(=O)c2cc1OC	–	–	–	84	92	–

Screening results: PubChem, Sanford-Burnham Center for Chemical Genomics
